Measurements from PubChem BioAssay AID1159580 (chemical genetic matrix, 2015).
The campaign covered roughly 5,500 compounds. About 2,000 (36%) were called active. About 18% were inconclusive and are not listed. Cut-off read from the data, not from the text of the source: active = normalized growth mostly below about 0.91 (no sharp cut-off); inconclusive = no clear call, values can overlap the other calls; inactive = mostly above about 0.92. The list shows a part of the results.

Assay: chemical genetic growth profiling, strain panel (AID 1159580);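 note: tested at 20 µM; growth read once vehicle control cultures reached saturation at 30 °C; 1 = growth at the plate median or of vehicle wells; lower values mean less growth of the strain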
Conditions: growth OD

Measured: normalized growth

CNC(=O)Oc1ccccc1OC(C)C
inactive: S. cerevisiae deletion strains, locus YJR043C, strain POL32, hits give low values 1.01 | S. cerevisiae deletion strains, locus YJR075W, strain HOC1, hits give low values 1.02 | S. cerevisiae deletion strains, locus YKL009W, strain mrt4, hits give low values 0.986 | S. cerevisiae deletion strains, locus YKL068W, hits give low values 0.991 | S. cerevisiae deletion strains, locus YKL085W, strain MDH1 (second series), hits give low values 0.982 | S. cerevisiae deletion strains, locus YKL085W, strain MDH1, hits give low values 0.982 | S. cerevisiae deletion strains, locus YKL160W, strain elf1, hits give low values 0.996 | S. cerevisiae deletion strains, locus YKL190W, strain CNB1, hits give low values 1.01 | S. cerevisiae deletion strains, locus YKR001C, strain vps1, hits give low values 0.99 | S. cerevisiae deletion strains, locus YKR026C, strain gcn3, hits give low values 0.993 | S. cerevisiae deletion strains, locus YKR091W, strain srl3, hits give low values 0.989 | S. cerevisiae deletion strains, locus YLL001W, strain dnm1, hits give low values 0.995 | S. cerevisiae deletion strains, locus YLL026W, hits give low values 0.986 | S. cerevisiae deletion strains, locus YLL041C, strain sdh2, hits give low values 0.994 | S. cerevisiae deletion strains, locus YLR027C, strain aat2, hits give low values 0.995 | S. cerevisiae deletion strains, locus YLR039C, strain RIC1, hits give low values 1.05 | S. cerevisiae deletion strains, locus YLR058C, strain SHM2, hits give low values 1.02 | S. cerevisiae deletion strains, locus YLR102C, strain apc9, hits give low values 0.988 | S. cerevisiae deletion strains, locus YLR221C, strain rsa3, hits give low values 0.986 | S. cerevisiae deletion strains, locus YLR258W, strain gsy2, hits give low values 0.984 | S. cerevisiae deletion strains, locus YLR262C, strain YPT6 (second series), hits give low values 1.01 | S. cerevisiae deletion strains, locus YLR262C, strain YPT6, hits give low values 1.06 | S. cerevisiae deletion strains, locus YLR268W, strain sec22, hits give low values 0.99 | S. cerevisiae deletion strains, locus YLR320W, strain mms22, hits give low values 0.987 | S. cerevisiae deletion strains, locus YLR330W, strain CHS5, hits give low values 1.02 | S. cerevisiae deletion strains, locus YLR342W, strain FKS1 (second series), hits give low values 1 | S. cerevisiae deletion strains, locus YLR342W, strain FKS1, hits give low values 0.99 | S. cerevisiae deletion strains, locus YLR357W, strain rsc2, hits give low values 0.953 | S. cerevisiae deletion strains, locus YLR370C, strain arc18, hits give low values 0.992 | S. cerevisiae deletion strains, locus YLR371W, strain rom2, hits give low values 0.987 | S. cerevisiae deletion strains, locus YLR384C, strain iki3, hits give low values 0.99 | S. cerevisiae deletion strains, locus YLR418C, strain cdc73, hits give low values 0.97 | S. cerevisiae deletion strains, locus YML016C, strain PPZ1, hits give low values 1.03 | S. cerevisiae deletion strains, locus YML032C, strain rad52, hits give low values 0.989 | S. cerevisiae deletion strains, locus YML120C, strain ndi1, hits give low values 0.986 | S. cerevisiae deletion strains, locus YML124C, strain tub3, hits give low values 0.991 | S. cerevisiae deletion strains, locus YMR058W, strain fet3, hits give low values 0.989 | S. cerevisiae deletion strains, locus YMR078C, strain ctf18, hits give low values 0.985 | S. cerevisiae deletion strains, locus YMR125W, strain sto1, hits give low values 0.957 | S. cerevisiae deletion strains, locus YMR129W, hits give low values 0.995 | S. cerevisiae deletion strains, locus YMR205C, strain PFK2, hits give low values 0.984 | S. cerevisiae deletion strains, locus YMR223W, strain ubp8, hits give low values 0.986 | S. cerevisiae deletion strains, locus YMR231W, strain pep5, hits give low values 0.988 | S. cerevisiae deletion strains, locus YMR263W, strain SAP30, hits give low values 1.03 | S. cerevisiae deletion strains, locus YMR307W, strain GAS1, hits give low values 0.988 | S. cerevisiae deletion strains, locus YNL067W, strain RPL9B, hits give low values 1.03 | S. cerevisiae deletion strains, locus YNL071W, strain lat1, hits give low values 1 | S. cerevisiae deletion strains, locus YNL128W, strain TEP1, hits give low values 1.02 | S. cerevisiae deletion strains, locus YNL153C, strain GIM3, hits give low values 1.02 | S. cerevisiae deletion strains, locus YNL209W, strain ssb2, hits give low values 0.994 | S. cerevisiae deletion strains, locus YNL233W, strain BNI4, hits give low values 0.982 | S. cerevisiae deletion strains, locus YNL248C, strain rpa49, hits give low values 0.979 | S. cerevisiae deletion strains, locus YNL250W, strain rad50, hits give low values 0.979 | S. cerevisiae deletion strains, locus YNL271C, strain bni1, hits give low values 0.968 | S. cerevisiae deletion strains, locus YNL298W, strain CLA4, hits give low values 0.98 | S. cerevisiae deletion strains, locus YNL307C, strain MCK1, hits give low values 0.992 | S. cerevisiae deletion strains, locus YNL322C, strain KRE1 (second series), hits give low values 0.98 | S. cerevisiae deletion strains, locus YNL322C, strain KRE1, hits give low values 1.01 | S. cerevisiae deletion strains, locus YNR049C, strain mso1, hits give low values 0.989 | S. cerevisiae deletion strains, locus YNR052C, strain pop2, hits give low values 0.986 | S. cerevisiae deletion strains, locus YOL006C, strain TOP1, hits give low values 1.06 | S. cerevisiae deletion strains, locus YOL012C, strain htz1 0.953 | S. cerevisiae deletion strains, locus YOL147C, strain pex11, hits give low values 0.993 | S. cerevisiae deletion strains, locus YOR001W, strain rrp6, hits give low values 0.998 | S. cerevisiae deletion strains, locus YOR061W, strain CKA2, hits give low values 1.01 | S. cerevisiae deletion strains, locus YOR069W, strain VPS5, hits give low values 1.01 | S. cerevisiae deletion strains, locus YOR070C, strain gyp1, hits give low values 0.986 | S. cerevisiae deletion strains, locus YOR080W, strain dia2, hits give low values 0.963 | S. cerevisiae deletion strains, locus YOR083W, strain WHI5, hits give low values 0.995 | S. cerevisiae deletion strains, locus YOR106W, strain vam3, hits give low values 0.991 | S. cerevisiae deletion strains, locus YOR136W, strain idh2, hits give low values 0.992 | S. cerevisiae deletion strains, locus YOR144C, strain elg1, hits give low values 0.995 | S. cerevisiae deletion strains, locus YOR184W, strain ser1, hits give low values 0.991 | S. cerevisiae deletion strains, locus YOR265W, strain rbl2, hits give low values 0.985 | S. cerevisiae deletion strains, locus YOR270C, strain vph1, hits give low values 1 | S. cerevisiae deletion strains, locus YOR290C, strain snf2, hits give low values 1 | S. cerevisiae deletion strains, locus YOR316C, strain cot1, hits give low values 0.992 | S. cerevisiae deletion strains, locus YPL051W, strain arl3, hits give low values 0.995 | S. cerevisiae deletion strains, locus YPL055C, strain LGE1, hits give low values 1.03 | S. cerevisiae deletion strains, locus YPL078C, strain atp4, hits give low values 0.998 | S. cerevisiae deletion strains, locus YPL106C, strain sse1, hits give low values 0.98 | S. cerevisiae deletion strains, locus YPL240C, strain hsp82, hits give low values 1 | S. cerevisiae deletion strains, locus YPL241C, strain CIN2, hits give low values 1.01 | S. cerevisiae deletion strains, locus YPR119W, strain clb2, hits give low values 0.994 | S. cerevisiae deletion strains, locus YPR141C, strain kar3, hits give low values 0.978 | S. cerevisiae deletion strains, locus YPR163C, strain tif3, hits give low values 0.987 | S. cerevisiae deletion strains, locus YPR167C, strain met16, hits give low values 0.989 | S. cerevisiae deletion strains, strain wtn01, hits give low values 0.984 | S. cerevisiae strains, strain wild type, hits give low values 1.01
